# Where a name gives a salt, the structure may show the parent alone. Unmarked numbers belong to inactive results.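 Rule for the calls: for the amine columns active = adjusted P below 0.05 in both replicates with a change the same way and a mean fold change under 0.8 or over 1.25; inactive = the rest.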
# Test system: Escherichia coli IAI1
# Assay: fold change of Putrescine concentration vs plate DMSO controls (fold change (ratio)); higher = more amine produced, active = hit call of the paper (significant change in both replicates, either direction)
# Details: incubation time: 27 h, anaerobic, 37 °C
# Method in brief: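 In 80 µL wells, cultures of four gut bacterial strains in mGAM started at OD 0.1 before a 1:1 dilution and grew anaerobically at 37 °C for 27 h. Compounds were added to 20 µM final, except sweeteners at 50 µM final. After extraction of whole cultures with cold acetonitrile/methanol plus 0.1% formic acid and centrifugation, amines were measured by LC–triple-quadrupole MS in dynamic MRM mode against external calibration curves, with within-batch drift correction. Values give fold change over DMSO controls on the same plate, averaged across 2 biological replicates.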
row,SMILES,fold change of Putrescine concentration
1,Oc1c(Cl)cc(Cl)c2cccnc12 [Chloroxine] (20 µM),0.945
2,O=C1NCCN1CCN1CCC(c2cn(-c3ccc(F)cc3)c3ccc(Cl)cc23)CC1 [Sertindole] (20 µM),1.31
3,CCSc1ccc2c(c1)N(CCCN1CCN(C)CC1)c1ccccc1S2 [Thiethylperazine maleate] (20 µM),1.07
4,Cc1ccsc1/C=C/C1=NCCCN1C [Morantel tartrate] (20 µM),1.01
5,COc1cc(C)nc(-n2nc(C)cc2OC)n1 [Epirizole] (20 µM),0.949
6,CCC1(c2ccccc2)NC(=O)N(C)C1=O (centres undefined) [Mephenytoin] (20 µM),1.06
7,CCCCCCCC/C=C\CCCCCCCCCCCC(=O)O [Erucic acid] (20 µM),0.981
8,C#CCN(C)CCCOc1ccc(Cl)cc1Cl [Clorgyline hydrochloride] (20 µM),0.968
9,CC1=NN(c2ccccc2)C(=O)C1 [Edaravone] (20 µM),1.03
10,CC(=O)N[C@H]1[C@H]([C@H](O)[C@H](O)CO)OC(C(=O)O)=C[C@@H]1NC(=N)N [Zanamivir] (20 µM),0.946
11,Cc1ccc(S(=O)(=O)NC(=O)NN2CCCCCC2)cc1 [Tolazamide] (20 µM),1.05
12,CN1CCN(C2=Nc3cc(Cl)ccc3Nc3ccccc32)CC1 [Clozapine] (20 µM),1.02
13,CCCNC(C)(C)C(=O)Nc1ccccc1C [Quatacaine] (20 µM),0.994
14,CN(C)c1cc(NC(=O)CNC(C)(C)C)c(O)c2c1C[C@H]1C[C@H]3[C@H](N(C)C)C(=O)C(C(N)=O)=C(O)[C@@]3(O)C(=O)C1=C2O [Tigecycline] (20 µM),1.08
15,CCOC(=O)[N-]c1c[n+](N2CCOCC2)no1 [Molsidomine] (20 µM),0.994
16,CCN(CC)CCOC(=O)C(Cc1cccc2ccccc12)CC1CCCO1 (centres undefined) [Nafronyl oxalate] (20 µM),1.01
17,CCN(CC)CCOC(=O)C1(C2CCCCC2)CCCCC1 [Dicyclomine hydrochloride] (20 µM),0.988
18,CC[C@H]1OC(=O)[C@H](C)[C@@H](O[C@H]2C[C@@](C)(OC)[C@@H](O)[C@H](C)O2)[C@H](C)[C@@H](O[C@@H]2O[C@H](C)C[C@H](N(C)C)[C@H]2O)[C@](C)(O)C[C@@H](C)C(=O)[C@H](C)[C@@H](O)[C@]1(C)O [Erythromycin] (20 µM),0.459
19,NC(=O)NS(=O)(=O)c1ccc(N)cc1 [Sulfacarbamide] (20 µM),1.01
20,O=c1[nH]cc(F)c(=O)[nH]1 [5-fluorouracil] (20 µM),0.626

row,SMILES,fold change of Putrescine concentration
1,NC(=O)N/N=C/c1ccc([N+](=O)[O-])o1 [Nitrofural] (20 µM),0.6 (active)
2,COC(=O)C1=C(C)NC(C)=C(C(=O)OC2CCCN(Cc3ccccc3)C2)C1c1cccc([N+](=O)[O-])c1 (centres undefined) [Benidipine hydrochloride] (20 µM),1.24
3,CCNC(=O)CCC/C=C\C[C@@H]1[C@@H](/C=C/[C@@H](O)CCc2ccccc2)[C@H](O)C[C@@H]1O [Bimatoprost] (20 µM),1.02
4,CN(Cc1ccc(C(C)(C)C)cc1)Cc1cccc2ccccc12 [Butenafine hydrochloride] (20 µM),1.05
5,CN1CCC(OC(c2ccccc2)c2ccccc2)CC1 [Diphenylpyraline hydrochloride] (20 µM),1.01
6,c1ccc2cc3c(ccc4ccccc43)cc2c1 [Benz[a]anthracene] (20 µM),1.02
7,CC1=C(C(=O)O)N2C(=O)[C@@H](NC(=O)[C@H](N)c3ccccc3)[C@H]2SC1 [Cephalexin monohydrate] (20 µM),0.911
8,CNc1ncnc2c1ncn2[C@@H]1O[C@H](CO)[C@@H](O)[C@H]1O [N6-methyladenosine] (20 µM),1
9,Cn1nnc2c(C(N)=O)ncn2c1=O [Temozolomide] (20 µM),1
10,CN[C@@H]1[C@H](O[C@H]2[C@H](O[C@H]3[C@H](O)[C@@H](O)[C@H](N=C(N)N)[C@@H](O)[C@@H]3N=C(N)N)O[C@@H](C)[C@]2(O)C=O)O[C@@H](CO)[C@H](O)[C@H]1O [Streptomycin sulfate] (20 µM),0.983
11,CC(C)Oc1ccc2c(=O)c(-c3ccccc3)coc2c1 [Ipriflavone] (20 µM),0.98
12,CC[C@@H]1C(=O)OC[C@@H]1Cc1cncn1C [Pilocarpine nitrate] (20 µM),1.02
13,COC(=O)[C@@H]1[C@H]2C[C@H]3c4[nH]c5ccccc5c4CCN3C[C@@H]2CC[C@@H]1O [Yohimbine hydrochloride] (20 µM),1.05
14,CC(=O)N1CCN(c2ccc(OCC3COC(Cn4ccnc4)(c4ccc(Cl)cc4Cl)O3)cc2)CC1 (centres undefined) [Ketoconazole] (20 µM),1.04
15,CN1C(C(=O)Nc2ccccn2)=C(O)c2ccccc2S1(=O)=O [Piroxicam] (20 µM),1.03
16,NS(=O)(=O)c1cc2c(cc1Cl)NC(Cc1ccccc1)NS2(=O)=O (centres undefined) [Benzylhydrochlorothiazide] (20 µM),1.06
17,Cc1cc2c(cc1S(N)(=O)=O)S(=O)(=O)CCC2 [Meticrane] (20 µM),0.983
18,OC[C@@H](O)[C@@H](O)[C@@H](O)[C@@H](O)CO [Allitol] (50 µM),1.02
19,Cc1c(N(C)C)c(=O)n(-c2ccccc2)n1C [Amidopyrine] (20 µM),0.995
